Sampled rows, rich in hits. Any-hit rate of the full collection: about 1.2%.
RGS4-Gao reg = modulates binding of RGS4 to human Galphao; binding response (% of control), % at 10 µM; Multiplexed bead flow cytometry; actives lie on both sides; 220,000 tested, 0.33% active; AID 1415; P09471; in the data active = binding response below about 49% or above about 150%; inactive = in between;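 note: fluorescent Galphao activated with aluminum fluoride binding bead-coupled RGS4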
Target sequence (P09471 whole entry, looked up): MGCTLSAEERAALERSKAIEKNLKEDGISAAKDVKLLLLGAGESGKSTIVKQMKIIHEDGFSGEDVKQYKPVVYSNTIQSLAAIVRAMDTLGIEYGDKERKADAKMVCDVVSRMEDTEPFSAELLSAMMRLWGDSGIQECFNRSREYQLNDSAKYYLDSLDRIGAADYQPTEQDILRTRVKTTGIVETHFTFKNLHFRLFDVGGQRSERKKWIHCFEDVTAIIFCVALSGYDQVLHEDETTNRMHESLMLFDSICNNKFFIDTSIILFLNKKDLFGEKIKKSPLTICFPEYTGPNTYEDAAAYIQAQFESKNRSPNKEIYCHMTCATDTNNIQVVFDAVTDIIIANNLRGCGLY
GSH fluor = compound fluoresces at 488/530 nm on GSH beads; fluorescence (KMESF) at 10 µM; 190,000 tested, 0.25% active; GSH beads flow cytometry, compound fluorescence 488/530 nm; hits give high values; in the data active = fluorescence above about 89;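 note: glutathione beads carrying GST-tagged Bcl family fusion proteins plus one bare bead set; values are compound well signal with DMSO vehicle wells as background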
Avidin bead fluor = avidin bead compound fluorescence profile. Avidin beads, compound fluorescence 488/530 nm, flow cytometry; hits give high values. fluorescence (KMESF) at 10 µM. 220,000 tested, 0.38% active; in the data active = fluorescence above about 47
RGS7-Gao = regulators of human RGS7-Galphao interaction | P09471 | Multiplexed bead flow cytometry, RGS7-Galphao binding; actives lie on both sides | binding response (% of control), % at 10 µM | 220,000 tested, 0.35% active; in the data active = binding response below about 49% or above about 150%; inconclusive = no clear call, values can overlap the other calls; inactive = in between;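 note: fluorescent Galphao held in activated GDP-AlF4 state binding bead-coupled RGS7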
RGS16-Gao = modulates binding between human RGS16 and Galphao | O15492+P09471 | bead-based flow cytometry RGS16-Galphao binding, fluorescence; actives lie on both sides | binding response (% of control), % at 10 µM | 220,000 tested, 0.38% active | AID 1441;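 note: Galphao activated by GDP with aluminum fluoride before binding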
Target sequence (O15492 whole entry, looked up): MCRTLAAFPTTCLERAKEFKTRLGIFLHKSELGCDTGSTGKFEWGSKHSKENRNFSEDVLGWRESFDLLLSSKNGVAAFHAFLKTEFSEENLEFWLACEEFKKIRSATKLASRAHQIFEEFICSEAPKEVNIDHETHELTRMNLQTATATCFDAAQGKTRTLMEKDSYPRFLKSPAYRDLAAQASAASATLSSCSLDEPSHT
Target sequence (P09471 whole entry, looked up): as the sequence (P09471 whole entry, looked up) above
RGS8-Gao = regulators of human RGS8-Galphao interaction; multiplexed bead flow cytometry, RGS8-Galphao binding; actives lie on both sides; response (percent of control binding), % at 10 µM; 220,000 tested, 0.34% active; in the data active = response below about 60% or above about 140%; inactive = in between;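 note: Galphao activated as the GDP aluminium fluoride complex binding bead-coupled RGS8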
RGS-Gao = modulates binding between human RGS4 and Galphao; shares compounds with RGS16-Gao; multiplexed bead flow cytometry, RGS–Galpha-o binding; RGS4–Galpha-o binding response, % at 10 µM; 1,600 tested, 99% active;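 note: fluorescently labeled Galpha-o bound to GDP with aluminium fluoride binding biotinylated RGS beads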
Avidin counter = biotin-avidin bead binding disruption counter-screen | streptavidin beads, fluorescein-biotin binding, flow cytometry | inhibition, % at 10 µM | shares compounds with RGS16-Gao | 1,700 tested, under 10 active;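 active = inhibition above 50%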;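 note: median green fluorescence of gated singlet beads compared with DMSO control wells; 0% = DMSO wells and 100% = complete loss of bead fluorescence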
RGS8-Gao single = confirmation of regulators of human RGS8-Galphao interaction | 1,700 tested, 3% active | binding response (% of control), % at 10 µM | shares compounds with RGS16-Gao | bead-based flow cytometry RGS8-Galphao binding, fluorescence; actives lie on both sides; in the data active = binding response below about 72% or above about 130%; inactive = in between;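 note: Galphao activated as GDP AlF4 complex before binding bead RGS8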
RGS7-Gao confirm = RGS7-Galphao interaction regulation, single point confirmation | 1,700 tested, 7.8% active | bead-based flow cytometry RGS7-Galphao binding; actives lie on both sides | AID 1837 | response (percent of control binding), % at 10 µM | shares compounds with RGS16-Gao; in the data active = response below about 75% or above about 130%; inactive = in between;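 note: fluorescent Galphao activated with GDP and aluminum fluoride binding bead-coupled RGS7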
RGS16-Gao single = confirmation of regulators of human RGS16-Galphao interaction; shares compounds with RGS16-Gao; bead-based flow cytometry, RGS16-Galphao binding; actives lie on both sides; response (% of control binding), % at 10 µM; 1,700 tested, 4% active; AID 1838; in the data active = response below about 74% or above about 130%; inactive = in between;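 note: Galphao activated as the GDP aluminium fluoride complex binding bead-coupled RGS16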
RGS4-Gao single = confirmation of regulators of human RGS4-Galphao interaction; shares compounds with RGS16-Gao; RGS4-Galphao binding, multiplexed bead flow cytometry; actives lie on both sides; binding response (% of control), % at 10 µM; 1,700 tested, 4% active; AID 1840; in the data active = binding response below about 74% or above about 130%; inactive = in between
RGS19-Gao conf = confirmation of regulators of human RGS19-Galphao interaction | shares compounds with RGS16-Gao | bead-based flow cytometry RGS19-Galphao binding; actives lie on both sides | response (percent of control binding), % at 10 µM | 1,700 tested, 5% active; in the data active = response below about 50% or above about 160%; inactive = in between;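 note: 100% = no compound control and 0% = blank background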
An asterisk follows results filed as active; i = inactive; ? = inconclusive; / = not tested or not shown; [ ] = dose if it differs, or a comment. Unless noted, the rule behind the calls is not given here.

SMILES	RGS4-Gao reg	GSH fluor	Avidin bead fluor	RGS7-Gao	RGS16-Gao	RGS8-Gao	RGS-Gao	Avidin counter	RGS8-Gao single	RGS7-Gao confirm	RGS16-Gao single	RGS4-Gao single	RGS19-Gao conf
C#CCNC(=O)C1=C[C@@H](C(C)(C)C)C[C@@H](OCc2ccc(CO)cc2)O1	30*	19	0	21*	17*	22*	/	0	100	103	101	101	97
C=C(C(=O)O)C1CCC2(C)CCCC(C)(O)C2C1 (stereo not drawn)	102	/	8	?	98	102	/	/	/	/	/	/	/
Cc1ccc(OCC(=O)N/N=C/C=C/c2ccco2)cc1C	67	17	6	65	3.6*	60*	67*	0	93	95	99	99	80
S=c1[nH]nc(-c2ccc3ccccc3n2)n1-c1ccc(Cl)cc1	110	12	4	119	177*[activator]	114	110*	-2	91	101	92	95	99
Cc1ccc(OCC(=O)NNC(=O)C(=O)N2CCCC2)c(C)c1	118	20	6	113	244*[activator]	138	118*	1	101	100	102	99	95
Cc1cc(C)c2c(N)c(C(=O)NC3CCCC3)sc2n1	113	21	3	147	131	142*[activator]	113*	0	97	73*	87	87	70
Cc1ccc(-c2nnc(SCC(=O)N/N=C/c3ccccc3C(=O)O)n2-c2ccc(Cl)cc2)cc1	96	/	3	?	102	99	/	/	/	/	/	/	/
CN1C(=O)c2ccccc2C(C(=O)NCCCN2CCCC2=O)C1c1c[nH]c2ccccc12 (stereo not drawn)	105	6	10	103	102	102	/	/	/	/	/	/	/
O=C(C1CCN(S(=O)(=O)c2cccc3cccnc23)CC1)N1CCN(C2CCCCC2)CC1	102	14	27	105	102	102	/	/	/	/	/	/	/
C=CCn1c(=O)c2c(nc3n2CCS3)n(C)c1=O	105	12	7	107	106	99	/	/	/	/	/	/	/
CNC(=O)/C(C#N)=C/c1cc(C)n(-c2ccc(N3CCOCC3)cc2)c1C	254*[activator]	/	114*	?	216*[activator]	104	/	-1	102	92	96	95	107
CN(C)c1ccc(/C=C2/NC(=O)NC2=O)cc1	549*[activator]	17	113*	354*[activator]	i	145*[activator]	/	1	102	103	105	102	104
O=C(Nc1ccc2c(c1)OCO2)c1n[nH]c(=O)c2ccccc12	87	/	7	?	95	94	/	/	/	/	/	/	/
Cc1cc(C(=O)OCC(=O)Nc2cccc(S(N)(=O)=O)c2)c2ccccc2n1	97	/	4	?	100	100	/	/	/	/	/	/	/
O=C(NCc1ccc2c(c1)OCO2)c1ccc(CSCc2ccccc2Cl)o1	54	12	7	48*	9	75	54*	1	98	101	101	103	106
CC(C)c1nnc(SCC(=O)N2CCN(C(=O)c3ccco3)CC2)n1N	95	11	20	94	98	98	/	/	/	/	/	/	/
O=C(Nc1ccc(Nc2ccncc2)cc1)c1ccc(Nc2ccnc3ccc([N+](=O)[O-])cc23)cc1	24*	/	-1	?	36	59*	/	-1	104	88	99	90	87
Cc1cccc(-c2nc3cc(NC(=O)C4CCCO4)ccc3o2)c1 (stereo not drawn)	109	10	17	107	179*[activator]	119	109*	0	104	104	109	104	99
CCn1c(=O)cc(OCC(=O)NCc2cccs2)c2ccccc21	97	11	16	101	97	99	/	/	/	/	/	/	/
O=C(NCCN1C(=O)S/C(=C/c2cccnc2)C1=O)C1CC(=O)N(Cc2ccccc2)C1 (stereo not drawn)	102	15	26	101	107	100	/	/	/	/	/	/	/
O=C1COc2ccc(C(=O)COC(=O)CNC(=O)C3CCCCC3)cc2N1	153*[activator]	13	12	167*[activator]	154	145*[activator]	/	1	94	92	98	93	102
O=C(Nc1nnc(-c2ccccc2Cl)o1)c1ccco1	/	31	/	/	/	/	/	2	99	103	101	103	93
CC(C)Oc1ccc(C(CC(=O)O)NC(=O)c2cccs2)cc1 (stereo not drawn)	/	30	/	/	/	/	/	2	94	81	88	86	90
CCOc1ccc(C2NC(=O)NC(C)=C2C(=O)OC)cc1C (stereo not drawn)	/	29	/	/	/	/	/	2	102	100	101	104	95
CC(C)N1CCc2c(sc(NC(=O)c3nc4ccccc4s3)c2C(N)=O)C1	105	12	11	101	108	104	/	/	/	/	/	/	/
SMILES	RGS4-Gao reg	GSH fluor	Avidin bead fluor	RGS7-Gao	RGS16-Gao	RGS8-Gao	RGS-Gao	Avidin counter	RGS8-Gao single	RGS7-Gao confirm	RGS16-Gao single	RGS4-Gao single	RGS19-Gao conf
O=S(=O)(c1ccc(F)cc1)N1CCN(c2ncnc3c2cnn3-c2ccccc2)CC1	129	14	13	122	301	142*[activator]	129*	0	96	89	95	95	107
CCC(C)NC(=O)C1c2cc(OC)c(OC)cc2C(=O)N(C)C1c1ccc(OC)cc1 (stereo not drawn)	99	19	34	99	96	100	/	/	/	/	/	/	/
O=C(NC(=S)Nc1nc2ccccc2s1)c1cccs1	107	6	14	105	109	103	/	/	/	/	/	/	/
CCOC(=O)c1sc(Nc2nc3cc4c(cc3s2)OCO4)cc1C	583*[activator]	102*	417*	666*[activator]	938*[activator]	171*[activator]	/	2	92	69*	80	80	48*
COc1ccc(S(=O)(=O)NCC2CCCN(CC(C)(C)C)C2)cc1 (stereo not drawn)	102	25	8	101	102	102	/	/	/	/	/	/	/
Fc1cccc(-c2nnn3c2nc(Cl)c2ccccc23)c1	94	17	10	?	94	96	/	/	/	/	/	/	/
COc1cc(C(=O)NCC(c2cccs2)N(C)C)cc(Cl)c1OC(C)C (stereo not drawn)	116	15	8	120	211*[activator]	122	116*	2	103	109	105	106	112

Bioassay records deposited in PubChem by NMMLSC.
